Reference: ChEMBL document CHEMBL2218924, “A broad activity screen in support of a chemogenomic map for kinase signalling research and drug discovery” (Biochem J, 2013)

Biological target: T1, Serine/threonine-protein kinase TBK1 (Homo sapiens) (UniProt Q9UHD2)
T1 sequence (whole entry): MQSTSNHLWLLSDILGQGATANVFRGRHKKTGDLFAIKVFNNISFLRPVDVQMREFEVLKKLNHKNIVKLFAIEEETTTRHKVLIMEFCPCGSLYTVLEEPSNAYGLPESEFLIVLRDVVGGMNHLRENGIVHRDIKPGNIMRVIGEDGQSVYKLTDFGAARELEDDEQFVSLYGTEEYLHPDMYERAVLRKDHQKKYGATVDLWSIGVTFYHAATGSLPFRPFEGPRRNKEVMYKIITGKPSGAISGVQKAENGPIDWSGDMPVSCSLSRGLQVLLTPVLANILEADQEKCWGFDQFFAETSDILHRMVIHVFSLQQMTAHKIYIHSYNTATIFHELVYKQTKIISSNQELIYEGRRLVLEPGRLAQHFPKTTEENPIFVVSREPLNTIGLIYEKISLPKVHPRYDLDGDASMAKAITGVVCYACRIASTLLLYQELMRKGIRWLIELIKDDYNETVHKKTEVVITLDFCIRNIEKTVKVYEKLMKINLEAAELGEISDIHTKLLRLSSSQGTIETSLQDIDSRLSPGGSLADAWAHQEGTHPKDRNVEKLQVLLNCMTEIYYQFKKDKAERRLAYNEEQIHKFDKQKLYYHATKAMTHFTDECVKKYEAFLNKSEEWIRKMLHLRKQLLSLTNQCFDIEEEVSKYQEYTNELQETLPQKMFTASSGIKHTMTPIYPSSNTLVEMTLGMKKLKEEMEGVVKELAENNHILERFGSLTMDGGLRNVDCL
Settings: at 1 µM

Row | Structure (SMILES) | residual activity [%]
1 | CO[C@H]1[C@@H](OC)C[C@H](C)[C@@H](OC)C2=CC(=O)C=C(NC(=O)/C(C)=C/C=C/[C@H](OC)[C@@H](OC(N)=O)/C(C)=C/[C@@H]1C)C2=O | 77
2 | O=C1NC(=O)c2c1c1c3ccccc3[nH]c1c1[nH]c3cc(Br)ccc3c21 | 75
3 | CCC(=O)Nc1ccc2ncnc(Nc3cccc(Br)c3)c2c1 | 69
4 | CC(C)n1cnc2c(NCc3ccccc3)nc(NCCCO)nc21 | 79
5 | CCN(CC)C(=O)c1ccc(Nc2nc(OCC3CCCCC3)c3nc[nH]c3n2)cc1 | 15
6 | CO[C@H]1C[C@@H]2CC[C@@H](C)[C@@](O)(O2)C(=O)C(=O)N2CCCC[C@H]2C(=O)O[C@H]([C@H](C)C[C@@H]2CC[C@@H](O)[C@H](OC)C2)CC(=O)[C@H](C)/C=C(\C)[C@@H](O)[C@@H](OC)C(=O)[C@H](C)C[C@H](C)/C=C/C=C/C=C/1C | 63
7 | COc1ccc(C(=O)Nc2sc3c(c2C(N)=O)CCCC3)cc1OC | 72
8 | COc1cc2ncnc(N3CCN(C(=O)Nc4ccc(Oc5ccccc5)cc4)CC3)c2cc1OC | 57
9 | CC(C)n1cnc2/c(=N/c3cccc(Cl)c3)nc(NCCO)[nH]c21 | 57
10 | CN(C)c1ccc(/C=C2\C(=O)Nc3ccccc32)cc1 | 81
11 | O=[N+]([O-])c1ccc(-c2nc(-c3ccc(F)cc3)c(-c3ccncc3)[nH]2)cc1 | 87
12 | Cc1cc2ncc(-c3ccccc3)nc2cc1C | 86
13 | CC#CC(=O)Nc1cc2c(Nc3ccc(F)c(Cl)c3)ncnc2cn1 | 78
14 | Nc1ccc2ncnc(NCCc3ccc(Oc4ccccc4)cc3)c2c1 | 94
15 | O=C1NC(=O)/C(=C/c2ccc3c(c2)OC(F)(F)O3)S1 | 80
16 | O=C(O)c1ccc2c3c1cccc3c(=O)n1c3ccccc3nc21 | 19
17 | Cc1ccc(S(=O)(=O)/C=C/C#N)cc1 | 87
18 | Cc1ccc(NC2=CC(=O)c3sc(C)nc3C2=O)cc1 | 77

Row | Structure (SMILES) | residual activity [%]
19 | CC(=O)c1ccc(N2CCOCC2)cc1O | 74
20 | O=C1NC(=O)/C(=C\c2ccc3nccnc3c2)S1 | 56
21 | COc1cccc(-c2cc(=O)c3ccccc3o2)c1N | 97
22 | N#CCCc1ccc2c(c1)-c1[nH]c3ccc([N+](=O)[O-])cc3c1CC(=O)N2 | 38
23 | COc1cc2ncnc(Nc3ccc(Oc4ccccc4)cc3)c2cc1OC | 72
24 | NC(=O)c1ccc2[nH]c(-c3ccc(Oc4ccc(Cl)cc4)cc3)nc2c1 | 67
25 | COc1cc2ncnc(Nc3ccc(O)c(Br)c3)c2cc1OC | 41
26 | O=c1cc(-c2cccc3c2Sc2ccccc2S3)oc(N2CCOCC2)c1 | 99
27 | Nc1cccc(-c2cc3c(Oc4cccc(O)c4)ncnc3[nH]2)c1 | 70
28 | O=C(Nc1cccc(Nc2nccc(Nc3cccc(C(F)(F)F)c3)n2)c1)C1CC1 | 78
29 | Oc1n[nH]c2nnc(-c3c(-c4ccccc4)nn4ccccc34)cc12 | 67
30 | C[C@@H](N)[C@H]1CC[C@H](C(=O)Nc2ccncc2)CC1 | 107
31 | O=C1Nc2cc(Br)ccc2/C1=C1/Nc2ccccc2/C1=N\O | 8
32 | O=Nc1c(-c2c(O)[nH]c3ccccc23)[nH]c2ccccc12 | 9
33 | Nc1n[nH]c2nnc(-c3c(-c4ccccc4)nn4ccccc34)cc12 | 75
34 | CCN(CC)CCCCN1c2ccccc2Oc2ccc(Cl)cc21 | 91
35 | O=C(Nc1cccc(Nc2cc(Nc3cccc(C(F)(F)F)c3)ncn2)c1)C1CC1 | 89
